Rows were chosen to be rich in hits. Some 0.64% of all compounds tested hit in one or more screens of this group.
sEH inhibitor – inhibitors of human soluble epoxide hydrolase; inhibition, % at 2 µM; 91,000 tested, 0.34% active; P34913; recombinant human sEH enzymatic activity assay; in the data active = inhibition above about 80%
Target sequence (P34913 whole entry, looked up): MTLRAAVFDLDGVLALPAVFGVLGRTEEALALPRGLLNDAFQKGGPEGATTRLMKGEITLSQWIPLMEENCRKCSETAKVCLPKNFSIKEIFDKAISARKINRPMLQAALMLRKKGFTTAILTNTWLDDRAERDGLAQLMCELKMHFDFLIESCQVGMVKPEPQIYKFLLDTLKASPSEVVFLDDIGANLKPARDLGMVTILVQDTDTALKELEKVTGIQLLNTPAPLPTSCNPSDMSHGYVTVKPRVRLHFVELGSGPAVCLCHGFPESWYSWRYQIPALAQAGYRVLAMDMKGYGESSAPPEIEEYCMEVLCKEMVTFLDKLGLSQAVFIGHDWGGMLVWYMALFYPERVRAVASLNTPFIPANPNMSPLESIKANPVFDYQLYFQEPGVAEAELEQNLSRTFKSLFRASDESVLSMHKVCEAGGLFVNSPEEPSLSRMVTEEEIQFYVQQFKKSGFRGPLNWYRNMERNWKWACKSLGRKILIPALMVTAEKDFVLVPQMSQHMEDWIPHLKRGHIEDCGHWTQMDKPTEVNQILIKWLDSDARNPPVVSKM
PTPN22 inh 2 – LYP (human) phosphatase inhibition. Q9Y2R2. AID 640. recombinant LYP catalytic domain, DiFMUP fluorescence. inhibition, % at 2 µM. 96,000 tested, 0.21% active;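 active = inhibition at 2 µM at or above a set limit, the screen mean plus 3 SD, cut at about 24% in these data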
MT1-MMP txn act – activates MT1-MMP transcription; HT1080 MT1-MMP promoter luciferase reporter, luminescence, overnight; hits give high values; 86,000 tested, 0.16% active; activation factor at 10 µM; AID 750;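 active = activation factor of at least 2 for MT1-MMP transcription at 10 µM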
Ec RNAP inh – inhibitors of Escherichia coli RNA polymerase; 62,000 tested, 0.2% active; E. coli RNA polymerase, fluorescence transcription assay; inhibition, %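 (tested at 10 µM)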; in the data active = inhibition above about 20%
PTPN22 act – activators of human LYP (PTPN22) phosphatase; 96,000 tested, 0.11% active; recombinant LYP, DiFMUP fluorescence; 0 = plate median, 100 = signal doubled; Q9Y2R2; activation, % at 2 µM;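 active = activation at 2 µM above a set limit, the mean plus 5 SD, cut at about 37% in these data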
sEH activator – soluble epoxide hydrolase (human) activation | P34913 | purified human sEH enzymatic activity, activator screen | activation, % at 2 µM | 91,000 tested, 0.04% active | AID 717; in the data active = activation above about 37%
LYP act confirm – LYP (PTPN22) phosphatase activation confirmation; shares compounds with PTPN22 act; Recombinant LYP, DIFMUP fluorescence; zero set by plate's median compound well; activation, % at 2 µM; 100 tested, under 10 active; call rule not given here
A number is an active result.

`Nc1cccc(-c2nc3ccc(N)cc3s2)c1` gave sEH inhibitor inactive, PTPN22 inh 2 inactive, MT1-MMP txn act inactive, Ec RNAP inh inactive, PTPN22 act inactive and sEH activator inactive.
Screening CCC1=C(OC(=O)N(CC)CC)N2C(=O)OC(=NCC3CC3)[C@]2(Cc2ccccc2)[C@H]2C1=CC[C@H]1C(=O)N(CC)C(=O)[C@H]12 returned MT1-MMP txn act inactive.
`Cc1ccccc1NCCNc1ccccc1C` gave sEH inhibitor inactive, PTPN22 inh 2 inactive, MT1-MMP txn act inactive, PTPN22 act inactive and sEH activator inactive.
Screening O=C(CSc1ncn[nH]1)NCCC(c1ccccc1)c1ccccc1 returned sEH inhibitor inactive, PTPN22 inh 2 inactive, MT1-MMP txn act inactive, PTPN22 act inactive and sEH activator inactive.
Screening COCCCNC(=O)c1ccc(CS(=O)(=O)Cc2cccc(C)c2)o1 returned PTPN22 inh 2 inactive, MT1-MMP txn act inactive, Ec RNAP inh inactive, PTPN22 act 37 and LYP act confirm inactive.
Screening COC(=O)[C@H](Cc1ccccc1)NC(=O)NCc1ccc(S(N)(=O)=O)cc1 returned PTPN22 inh 2 inactive, MT1-MMP txn act inactive, Ec RNAP inh inactive, PTPN22 act 44 and LYP act confirm inactive.
`COC(=O)CN=C1OC(=O)N2C(=O)C3=C4[C@@H](C[C@H]5C(=O)N(c6ccccc6)C(=O)[C@H]5[C@H]4[C@@]12Cc1ccccc1)[C@H]1C(=O)N(c2ccccc2)C(=O)[C@H]1[C@H]3C` gave MT1-MMP txn act inactive.
COC(=O)C(O)(CC(=O)Nc1ccccc1OC)C(F)(F)F (configuration not stated) was read as sEH inhibitor inactive, PTPN22 inh 2 inactive, MT1-MMP txn act inactive, PTPN22 act inactive and sEH activator inactive.
For COc1cc2c(cc1OC)C(=O)CC(C)S2 (configuration not stated) the results were sEH inhibitor inactive, PTPN22 inh 2 inactive, PTPN22 act inactive and sEH activator inactive.
`CCCCn1c(SCC(=O)Nc2nnc(CC)s2)nc2c1c(=O)n(C)c(=O)n2C` gave sEH inhibitor inactive, PTPN22 inh 2 inactive, MT1-MMP txn act inactive, Ec RNAP inh inactive, PTPN22 act inactive and sEH activator inactive.
Screening CCCCC(=O)NCCNC(=O)c1cc(OCC(F)(F)F)ccc1OCC(F)(F)F returned sEH inhibitor inactive, PTPN22 inh 2 inactive, PTPN22 act 38, sEH activator inactive and LYP act confirm inactive.
`CCc1ccccc1NC(=O)CC(O)(C(=O)OC)C(F)(F)F` (configuration not stated) gave sEH inhibitor inactive, PTPN22 inh 2 inactive, MT1-MMP txn act inactive, Ec RNAP inh inactive, PTPN22 act 37, sEH activator inactive and LYP act confirm inactive.
`CC(C)(C)C(=O)NC(c1ccc(Cl)cc1)[C@]1(C)C[C@H]1C1CCCCC1` (some centres not stated) gave MT1-MMP txn act inactive.
Cc1cccc(CS(=O)(=O)Cc2ccc(C(=O)NCc3ccco3)o2)c1 was read as sEH inhibitor inactive, PTPN22 inh 2 inactive, MT1-MMP txn act inactive, Ec RNAP inh inactive, PTPN22 act inactive and sEH activator inactive.
COC(=O)c1ccc(C(NC(=O)OCc2ccccc2)/C(C)=C/[C@@H](C)C(=O)NCc2nc3ccccc3s2)cc1 (some centres not stated) was read as MT1-MMP txn act inactive.
For C[C@H](NC(=O)[C@@H]1C[C@H]1[C@@H](NC(=O)OCc1ccccc1)c1ccccc1)c1ccccc1 the results were MT1-MMP txn act inactive.
O=C(NC(=S)NCc1ccccc1)C1CCCCC1 was read as sEH inhibitor inactive, PTPN22 inh 2 inactive, PTPN22 act 39, sEH activator inactive and LYP act confirm inactive.
For N/C(=N\OS(=O)(=O)c1ccc(Br)cc1)c1ccncc1 the results were sEH inhibitor inactive, PTPN22 inh 2 inactive, MT1-MMP txn act inactive, PTPN22 act inactive and sEH activator inactive.
Screening O=C(CCNS(=O)(=O)c1cccs1)Nc1ccccc1F returned sEH inhibitor inactive, PTPN22 inh 2 inactive, MT1-MMP txn act inactive, Ec RNAP inh inactive, PTPN22 act 42, sEH activator inactive and LYP act confirm inactive.
Cc1cccc(/C(N)=N/OC(=O)CCc2ccccc2)c1 was read as sEH inhibitor inactive, PTPN22 inh 2 inactive, PTPN22 act inactive and sEH activator inactive.
For Cc1c(-c2nc(N)nc(Nc3ccccc3)n2)oc2ccccc12 the results were sEH inhibitor inactive, PTPN22 inh 2 inactive, MT1-MMP txn act 2, Ec RNAP inh inactive, PTPN22 act 37, sEH activator inactive and LYP act confirm inactive.
For COc1cc2nc(SCC(N)=O)n(CCC3=CCCCC3)c(=O)c2cc1OC the results were sEH inhibitor inactive, PTPN22 inh 2 inactive, MT1-MMP txn act inactive, Ec RNAP inh inactive, PTPN22 act 41, sEH activator inactive and LYP act confirm inactive.
Cc1nnc(N(Cc2ccco2)C(=O)c2cccc(C#N)c2)s1 was read as sEH inhibitor inactive, PTPN22 inh 2 inactive, MT1-MMP txn act inactive, Ec RNAP inh inactive, PTPN22 act inactive and sEH activator inactive.
`O=C(NNC1=C(C(=O)C(F)(F)F)CCC1)c1ccc(Cl)cc1` gave sEH inhibitor inactive, PTPN22 inh 2 inactive, MT1-MMP txn act inactive, PTPN22 act 45, sEH activator inactive and LYP act confirm inactive.
For COC(=O)c1ccc2c(c1O)C(=O)c1ccccc1C2=O the results were sEH inhibitor inactive, PTPN22 inh 2 inactive, PTPN22 act 46, sEH activator inactive and LYP act confirm inactive.
CCC1=C(OC(=O)N(CC)CC)N2C(=O)OC(=NCCOC)[C@]2(C)[C@H]2C1=CC[C@H]1C(=O)N(C)C(=O)[C@H]12 was read as MT1-MMP txn act inactive.
Cc1cc(F)ccc1NCc1cccnc1 was read as sEH inhibitor inactive, PTPN22 inh 2 inactive, MT1-MMP txn act inactive, PTPN22 act 38, sEH activator inactive and LYP act confirm inactive.
For c1ccc2c(c1)ncn2Cc1nnc2sc(-c3ccncc3)nn12 the results were sEH inhibitor inactive, PTPN22 inh 2 inactive, MT1-MMP txn act inactive, PTPN22 act 51, sEH activator inactive and LYP act confirm inactive.

Assay outcomes (PubChem)
